Active and inactive are the calls of the source. Rule for the calls: active = hit-call score of the fitted dose curve at least 0.9, where 1 is the maximum; inactive = score below 0.9.

What all share (settings): primary human HUVEC with PBMC; actives raise or lower the signal
Read-out in assay [1]: Interleukin-1 alpha (IL1a), IL1A (gene 3552)
The assay can be described thus: BSK_LPS_IL1a: BioMAP Diversity Plus: LPS Assay for Interleukin-1 alpha (IL1a) Biomarker Activity (AID 2283080). In short, it runs like this:
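Human umbilical vein endothelial cells co-cultured with PBMC and stimulated with LPS; IL-1a measured by ELISA 24 h after dosing. Bidirectional fitting against DMSO; cytotoxicity checked by SRB staining in parallel cultures.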

Assay [2] is described as follows: BSK_LPS_PGE2: BioMAP Diversity Plus: LPS Assay for Prostaglandin E2 (PGE2) Biomarker Activity (AID 2283082). In short, it runs like this: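 Endpoint derived from bidirectional curve fitting versus DMSO of ELISA-measured PGE2 in LPS-stimulated human primary vascular co-culture (HUVEC with PBMC) harvested at 24 h.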
Read-out in assay [3]: Macrophage colony-stimulating factor (MCSF), CSF1 (gene 1435)
The experiment in a line: BSK_LPS_MCSF: BioMAP Diversity Plus: LPS Assay for Macrophage colony-stimulating factor (MCSF) Biomarker Activity (AID 2283083). In short, it runs like this: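 HUVEC–PBMC co-culture, M-CSF measured by ELISA 24 h after chemical dosing. Fitted in both directions relative to DMSO as negative control; overt cytotoxicity assessed by SRB total-protein staining in parallel cultures.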

Read-out in assay [4]: Tissue Factor, F3 (gene 2152)
The assay can be described thus: BSK_LPS_TissueFactor: BioMAP Diversity Plus: LPS Assay for Tissue Factor Biomarker Activity (AID 2283084). Summed up:
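Human umbilical vein endothelial cells co-cultured with PBMC were dosed with compound. Cell-surface CD142 was measured by ELISA 24 h later. Activity was fitted bidirectionally against DMSO, with SRB total-protein staining in parallel cultures for cytotoxicity.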

Read-out in assay [5]: Tumor necrosis factor (Homo sapiens) (UniProt P01375)
The assay can be described thus: BSK_LPS_TNFa: BioMAP Diversity Plus: LPS Assay for Tumour Necrosis Factor alpha (TNFa) Biomarker Activity (AID 2283085).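 For AC50: TNFa protein level quantified by ELISA in the co-culture.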 Summed up: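 Primary human vascular co-culture of HUVEC and PBMC; TNFa ELISA 24 h after treatment, analysed as increase or decrease relative to DMSO control.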

Read-out in assay [6]: Vascular cell adhesion molecule 1 (VCAM1), VCAM1 (gene 7412)
The assay can be described thus: BSK_LPS_VCAM1: BioMAP Diversity Plus: LPS Assay for Vascular cell adhesion molecule 1 (VCAM1) Biomarker Activity (AID 2283086). In short, it runs like this:
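Primary human vascular co-culture (umbilical vein endothelium plus PBMC) stimulated with LPS received chemical; 24 h later VCAM-1 was read by ELISA. Overt cytotoxicity was assessed by sulforhodamine B staining of parallel cultures at the same time point.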

Read-out in another assay: CD38, CD38 (gene 952)
The experiment in a line: BSK_SAg_CD38: BioMAP Diversity Plus: SAg Assay for CD38 Biomarker Activity (AID 2283087). Summed up: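 Fluorescence ELISA of cell-surface CD38 served as the read-out, with either increase or decrease fitted against DMSO controls. Cells were a human umbilical vein endothelium plus PBMC co-culture under SEB/TSST-1 stimulation, measured 24 h after dosing.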

Read-out in the next assay: CD40, CD40 (gene 958)
The experiment in a line: BSK_SAg_CD40: BioMAP Diversity Plus: SAg Assay for CD40 Biomarker Activity (AID 2283088). Summed up:
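HUVEC plus PBMC co-culture, superantigen-activated, with CD40 read by ELISA 24 h after dosing. Curves fitted in both directions against DMSO. Overt cytotoxicity checked by parallel SRB total-protein staining.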

Read-out in assay [7]: Monocyte Chemoattractant Protein-1 (MCP1), CCL2 (gene 6347)
The experiment in a line: BSK_LPS_MCP1: BioMAP Diversity Plus: LPS Assay for Monocyte Chemoattractant Protein-1 (MCP1) Biomarker Activity (AID 2283081).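 For AC50: secreted MCP-1 protein quantified by ELISA in culture supernatant.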 Summed up: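 Human umbilical vein endothelial cells co-cultured with PBMC, LPS-stimulated; secreted MCP-1 measured by ELISA 24 h after compound addition. Bidirectional curve fitting against DMSO baseline; SRB total-protein staining in parallel cultures for cytotoxicity.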

Tumor necrosis factor (Homo sapiens), sequence (P01375 whole entry, looked up): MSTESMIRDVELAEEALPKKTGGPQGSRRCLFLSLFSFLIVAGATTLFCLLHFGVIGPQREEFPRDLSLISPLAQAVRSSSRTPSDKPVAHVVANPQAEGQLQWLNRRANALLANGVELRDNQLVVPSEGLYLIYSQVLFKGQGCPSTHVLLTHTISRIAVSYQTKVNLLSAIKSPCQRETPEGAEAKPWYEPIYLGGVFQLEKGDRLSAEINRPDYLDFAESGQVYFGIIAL

For the molecule `CN(C)N=O`, the outcome in assay [1], in assay [2], in assay [3], in assay [4], in assay [5] and in [6] was inactive. For the same molecule, in the assay with CD38, CD38 (gene 952), the result was inactive.
As to `O=S(=O)(c1ccc(Cl)cc1)c1ccc(Cl)cc1`, the result in assay [1], in assay [2], in [3], in [4], in assay [5] and in [6] was inactive. The outcome in the assay with CD38, CD38 (gene 952) was “inactive”; with CD40, CD40 (gene 958), “inactive”.
`Cc1ccccc1N`: the outcome in [1], in assay [7], in assay [2], in [3], in assay [4] and in [5] was inactive. Moreover, the outcome in the assay with CD38, CD38 (gene 952) was inactive.
In the case of `ClC1=C(Cl)[C@]2(Cl)[C@H]3[C@H]([C@H]4C=C[C@H]3C4)[C@@]1(Cl)C2(Cl)Cl`, the outcome in assay [1], in assay [3] and in [4] was inactive. Further, the AC50 (commonly the midpoint of the concentration-response curve, whichever way the signal moves) was 0.142 µM (active) in [2]; 0.296 µM (active) in assay [5]; 4.55 µM (active) with CD38, CD38 (gene 952); 4.46 µM (active) with CD40, CD40 (gene 958).
On to `C[C@]12CCC(=O)C[C@@H]1CC[C@@H]1[C@@H]2CC[C@]2(C)[C@@H](O)CC[C@@H]12`, for which the outcome in assay [1] is “inactive”; in [2], “inactive”; in assay [4], “inactive”; in [5], “inactive”; with CD38, CD38 (gene 952), “inactive”; in the assay with CD40, CD40 (gene 958), “inactive”. Further, the AC50 in assay [3] is 19 µM (active); in assay [6] it was 29 µM (active).
On to `Cn1sc(Cl)cc1=O`, for which the AC50 in assay [1] is 29.3 µM (active); in assay [3], 29.5 µM (active); in assay [5], 31.2 µM (active); with CD38, CD38 (gene 952), 31.3 µM (active); with CD40, CD40 (gene 958), 26.4 µM (active). Besides, the result in [2] and in assay [4] was inactive.
Consider `C(=NC1CCCCC1)=NC1CCCCC1`, for which the AC50 is 29.4 µM (active) in assay [1]; 30 µM (active) in assay [7]; 20 µM (active) in assay [3]; 34.8 µM (active) in assay [4]; 35.1 µM (active) in assay [5]; 14.1 µM (active) in the assay with CD38, CD38 (gene 952). Also, the AC50 with CD40, CD40 (gene 958) was 17.3 µM (active). Further, the outcome in assay [2] was inactive.
Take `CCC(=O)C(CC(C)N(C)C)(c1ccccc1)c1ccccc1` (configuration not stated): the outcome in assay [1] is “inactive”; in assay [2] it was “inactive”; in [3] it was “inactive”; in assay [4] it was “inactive”; in [5] it was “inactive”; with CD38, CD38 (gene 952), “inactive”.
As to `COP(=S)(OC)Oc1c(Cl)cc(C)cc1Cl`, the AC50 in assay [1] was 0.108 µM (active). In addition, the outcome in assay [2] was “inactive”; in [3] it was “inactive”; in [4], “inactive”; in [5] it was “inactive”; with CD38, CD38 (gene 952), “inactive”; with CD40, CD40 (gene 958), “inactive”.
For the molecule `CC(C)(C)CC(C)(C)c1ccc(O)cc1`, the AC50 is 8.47 µM (active) in assay [1]; 10.5 µM (active) in assay [7]; 9.26 µM (active) in [3]; 9.02 µM (active) in assay [4]; 10 µM (active) in assay [5]; 7.91 µM (active) with CD38, CD38 (gene 952). Also, the outcome in assay [2] was inactive.
With `O=c1[nH]c(=O)[nH]c(=O)[nH]1`, the outcome in assay [1], in assay [7], in assay [2], in [3], in [4] and in [5] was inactive. In addition, the outcome in assay [6] is “inactive”; in the assay with CD38, CD38 (gene 952), “inactive”; with CD40, CD40 (gene 958), “inactive”.
For the molecule `BrCCBr`, the outcome was “inactive” in [1]; “inactive” in assay [2]; “inactive” in [3]; “inactive” in [4]; “inactive” in assay [5]; “inactive” in the assay with CD38, CD38 (gene 952).
Consider `Nc1ccc(-c2ccc(N)c(Cl)c2)cc1Cl`, for which the outcome in [1] was “inactive”; in assay [2], “inactive”; in [3] it was “inactive”; in assay [4], “inactive”; in assay [5] it was “inactive”; with CD38, CD38 (gene 952), “inactive”. Also, the outcome in the assay with CD40, CD40 (gene 958) was inactive.
As for `Nc1cccc2ccccc12`, the result in [1], in assay [7], in assay [2], in [3], in [5] and in assay [6] was inactive. In addition, the outcome in the assay with CD38, CD38 (gene 952) was inactive. The AC50 in [4] was 9.83 µM (active).
Take `C[C@@H]1C[C@@H]([C@H](O)CC2CC(=O)NC(=O)C2)C(=O)[C@@H](C)C1`: the AC50 in assay [1] is 5.63 µM (active); in [2], 5.67 µM (active); in assay [3] it was 4.48 µM (active); in [4] it was 17.9 µM (active); in assay [5] it was 7.89 µM (active); with CD38, CD38 (gene 952), 6.11 µM (active).
Turning to `COC(=O)c1sccc1S(=O)(=O)NC(=O)Nc1nc(C)nc(OC)n1`, the result in assay [1], in [7], in [2], in [3], in assay [4] and in assay [5] was inactive. For the same molecule, the result with CD38, CD38 (gene 952) was inactive.
In the case of `CCOP(=S)(OCC)Oc1nc(Cl)c(Cl)cc1Cl`, the outcome in assay [1], in [7], in assay [2], in assay [4] and in assay [5] was inactive. In addition, the AC50 in assay [3] was 20 µM (active); in [6], 29.2 µM (active); with CD38, CD38 (gene 952), 32.3 µM (active); with CD40, CD40 (gene 958), 33.1 µM (active).
For the molecule `O=C(O)C(Cl)(Cl)Cl`, the result in assay [1], in assay [7], in assay [2], in assay [3], in assay [4] and in assay [5] was inactive. Also, the outcome was “inactive” in assay [6] and “inactive” with CD38, CD38 (gene 952).

The record behind these values is PubChem BioAssay (EPA / NIEHS).
